Results: ChEMBL document CHEMBL1961873, “Compounds: GSK PKIS; Assays: Nanosyn kinase panel” (2012)

What follows are molecules tested against Tyrosine-protein kinase ABL2 (Homo sapiens) (UniProt P42684). Settings: at 1 µM.
Chain of Tyrosine-protein kinase ABL2 (Homo sapiens) (P42684 whole entry): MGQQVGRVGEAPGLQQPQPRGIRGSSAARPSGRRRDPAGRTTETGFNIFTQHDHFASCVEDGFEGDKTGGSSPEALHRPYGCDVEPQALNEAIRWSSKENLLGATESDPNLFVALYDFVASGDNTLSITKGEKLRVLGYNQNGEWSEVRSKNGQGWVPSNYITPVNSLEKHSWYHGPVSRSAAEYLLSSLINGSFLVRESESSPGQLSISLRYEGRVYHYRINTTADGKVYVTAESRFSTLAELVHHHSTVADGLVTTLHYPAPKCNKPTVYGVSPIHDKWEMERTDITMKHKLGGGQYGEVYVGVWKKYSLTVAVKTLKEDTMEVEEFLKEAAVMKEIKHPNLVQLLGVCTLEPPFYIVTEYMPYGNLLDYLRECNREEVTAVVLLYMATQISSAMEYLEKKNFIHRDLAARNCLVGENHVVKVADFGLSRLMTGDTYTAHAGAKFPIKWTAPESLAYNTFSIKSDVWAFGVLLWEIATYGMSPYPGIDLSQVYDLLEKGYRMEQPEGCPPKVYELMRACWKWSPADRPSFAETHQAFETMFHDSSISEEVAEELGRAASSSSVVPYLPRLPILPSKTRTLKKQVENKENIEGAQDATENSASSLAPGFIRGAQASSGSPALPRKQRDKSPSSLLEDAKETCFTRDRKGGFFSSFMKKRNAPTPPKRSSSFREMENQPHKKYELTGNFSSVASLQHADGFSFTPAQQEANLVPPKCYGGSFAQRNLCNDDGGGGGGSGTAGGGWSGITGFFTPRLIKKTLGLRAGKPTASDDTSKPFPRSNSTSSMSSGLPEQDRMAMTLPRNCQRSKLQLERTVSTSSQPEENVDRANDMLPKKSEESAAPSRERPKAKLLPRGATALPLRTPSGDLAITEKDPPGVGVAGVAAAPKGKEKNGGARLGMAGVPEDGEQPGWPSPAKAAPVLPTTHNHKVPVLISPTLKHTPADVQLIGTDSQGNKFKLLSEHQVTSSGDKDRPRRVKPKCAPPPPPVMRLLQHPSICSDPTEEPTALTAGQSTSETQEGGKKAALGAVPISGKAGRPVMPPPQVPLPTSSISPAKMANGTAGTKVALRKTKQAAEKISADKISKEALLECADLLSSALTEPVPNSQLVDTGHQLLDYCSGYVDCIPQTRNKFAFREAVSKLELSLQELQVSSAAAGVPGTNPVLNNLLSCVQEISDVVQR
With `Nc1ccc(C#Cc2cncnc2Nc2ccc(OCc3cccc(F)c3)c(Cl)c2)cc1` the inhibition was 4.12%.
For `O=S(=O)(CCOCc1ccc(-c2ccc3ncnc(Nc4ccc(OCc5cccc(F)c5)c(Cl)c4)c3c2)o1)c1ccccc1`, the inhibition was 6.65%.
`Nc1nccc(C#Cc2cncnc2Nc2ccc(OCc3cccc(F)c3)c(Cl)c2)n1` gave an inhibition of 3.33%.
In the case of `ON=C1CCc2cc(-c3nc(C4CCNCC4)[nH]c3-c3ccncc3)ccc21`, the inhibition is reported as 6.46%.
Molecule `Cc1cc(O)cc(C)c1/C=C/c1cncc(C(=O)N(C)C)c1` has an inhibition of 12%.
With `CCn1c(-c2nonc2N)nc2c(C#CC(C)(C)O)nc(OCCNC)cc21` the inhibition was 4.33%.
Molecule `Cc1cc(-c2ccccn2)cc(C)c1/C=C/c1cncc(-c2nn[nH]n2)c1` has an inhibition of 20.2%.
For `NS(=O)(=O)c1ccc(-c2cc3ccncc3cc2OCc2ccccc2)cc1`, the inhibition was 6.27%.
`CS(=O)(=O)Nc1cccc(-c2ccc3c(NC(=O)C4CC4)n[nH]c3c2)c1` showed an inhibition of 3.55%.
Molecule `O=C(Nc1ccc(Oc2ccc3[nH]c(NC(=O)c4ccco4)nc3c2)cc1)Nc1cc(C(F)(F)F)ccc1F` has an inhibition of 66.4%.
In the case of `COc1ccc2ncnc(Nc3ccc(OCc4ccccc4)cc3)c2c1`, the inhibition is reported as 4.53%.
Molecule `COC(=O)c1cncc(/C=C/c2c(C)cc(O)cc2C)c1` has an inhibition of 57.4%.
`Cc1ccc(C(=O)NC2CC2)cc1-c1ccc2[nH]ncc2c1` was tested, and the inhibition was 0.73%.
Molecule `COc1cc2ncnc(Nc3ccc4c(cnn4Cc4ccccc4)c3)c2cc1OC` has an inhibition of 4.75%.
`Cc1ccc2c(c1)/C(=N/Nc1ccc(S(N)(=O)=O)cc1)C(=O)N2` gave an inhibition of 12.1%.
Work on `CN(C)CCCn1c(-c2nonc2N)nc2cnccc21` yielded an inhibition of -5.79%.
In the case of `CCCN1CCCC(c2ccc(Nc3nc(Nc4cc(F)ccc4C(N)=O)c4cc[nH]c4n3)c(OC)c2)C1` (stereo unspecified), the inhibition is reported as 3.99%.
`Cc1ccc(NC(=O)CC2CC2)cc1-c1ccc(C(=O)NCC2CC2)cc1` was tested, and the inhibition was 7.68%.
For `Cc1ccc(Nc2ccnc(Nc3cccc(C(N)=O)c3)n2)cc1O`, the inhibition was 77.1%.
`CN(c1ccc(NC(=O)Nc2ccc(OC(F)(F)F)cc2)cc1)c1ccnc(Nc2cccc(S(N)(=O)=O)c2)n1` gave an inhibition of 71.9%.
`CS(=O)(=O)CCNCc1nc(-c2ccc3ncnc(Nc4ccc(OCc5cccc(C(F)(F)F)c5)cc4)c3c2)cs1` gave an inhibition of 4.56%.
In the case of `Cc1nc(-c2ccccc2)n2nc(NCCCN3CCOCC3)ncc12`, the inhibition is reported as 4.35%.
`CN(C)C(=O)O[C@H]1CN[C@H](C#Cc2cc3ncnc(Nc4ccc(OCc5cccc(F)c5)c(Cl)c4)c3s2)C1` showed an inhibition of 6.24%.
`NC(=O)c1sc(-n2cnc3ccccc32)cc1OCc1ccccc1Br` was tested, and the inhibition was 7.23%.
In the case of `COc1cc(/C=N/Nc2ncnc3c2cnn3C(C)C)ccc1O`, the inhibition is reported as 68.5%.
Molecule `Cc1ccc2c(-c3ccnc(Nc4cccc(C(F)(F)F)c4)n3)c(-c3ccccc3)nn2n1` has an inhibition of 33.7%.
In the case of `CC(C)c1ccc2c(c1)NC(=O)/C2=N/Nc1ccc(S(N)(=O)=O)cc1`, the inhibition is reported as 25.7%.
`NS(=O)(=O)c1ccc(NC=C2C(=O)Nc3ccc4ncsc4c32)cc1` gave an inhibition of 31.4%.
Molecule `CN(C)c1cc2c(Nc3ccc4c(cnn4Cc4ccccc4)c3)ncnc2cn1` has an inhibition of 8.48%.
`Oc1cccc(-c2nc(-c3ccccc3)[nH]c2-c2ccncc2)c1` was tested, and the inhibition was 50.8%.
`CCn1c(-c2nonc2N)nc2ccc(F)cc21` showed an inhibition of 6.07%.
`CN1CCN(C(=O)c2ccc(NC(=O)Nc3ccc(N(C)c4ccnc(Nc5ccc(CS(C)(=O)=O)cc5)n4)cc3)cc2)CC1` showed an inhibition of 56.5%.
`Nc1nccc(-c2c(-c3ccc(F)cc3)nn3cc(C(F)(F)F)ccc23)n1` showed an inhibition of 3.62%.

The molecules below were run against Tyrosine-protein kinase receptor UFO (Homo sapiens) (UniProt P30530). Settings: at 0.1 µM.
Chain of Tyrosine-protein kinase receptor UFO (Homo sapiens) (P30530 whole entry): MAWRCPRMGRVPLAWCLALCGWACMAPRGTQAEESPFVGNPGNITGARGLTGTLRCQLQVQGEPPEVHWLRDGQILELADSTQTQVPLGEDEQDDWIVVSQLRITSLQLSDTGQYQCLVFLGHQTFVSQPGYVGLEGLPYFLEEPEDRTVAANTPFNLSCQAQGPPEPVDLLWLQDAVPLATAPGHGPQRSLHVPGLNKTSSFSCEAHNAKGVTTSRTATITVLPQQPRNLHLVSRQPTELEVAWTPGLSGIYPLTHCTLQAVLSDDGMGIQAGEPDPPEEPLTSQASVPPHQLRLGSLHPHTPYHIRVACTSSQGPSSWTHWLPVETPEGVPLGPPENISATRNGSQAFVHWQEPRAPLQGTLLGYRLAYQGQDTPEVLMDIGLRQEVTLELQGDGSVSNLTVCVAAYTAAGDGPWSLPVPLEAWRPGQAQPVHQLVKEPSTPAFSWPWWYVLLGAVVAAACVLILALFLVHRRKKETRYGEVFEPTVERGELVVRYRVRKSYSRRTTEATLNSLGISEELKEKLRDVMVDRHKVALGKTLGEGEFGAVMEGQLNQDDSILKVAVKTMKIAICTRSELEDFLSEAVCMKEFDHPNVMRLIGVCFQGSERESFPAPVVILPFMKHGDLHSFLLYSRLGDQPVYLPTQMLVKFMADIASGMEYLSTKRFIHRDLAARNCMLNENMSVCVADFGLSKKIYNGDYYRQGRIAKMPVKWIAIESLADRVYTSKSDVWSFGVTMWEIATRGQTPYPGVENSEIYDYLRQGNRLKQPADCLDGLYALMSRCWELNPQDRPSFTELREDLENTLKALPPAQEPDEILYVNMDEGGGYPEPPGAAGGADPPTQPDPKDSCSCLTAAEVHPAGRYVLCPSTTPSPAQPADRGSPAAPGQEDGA
Work on `Nc1ccc(C#Cc2cncnc2Nc2ccc(OCc3cccc(F)c3)c(Cl)c2)cc1` yielded an inhibition of -4.2%.
Molecule `O=S(=O)(CCOCc1ccc(-c2ccc3ncnc(Nc4ccc(OCc5cccc(F)c5)c(Cl)c4)c3c2)o1)c1ccccc1` has an inhibition of -0.96%.
`Nc1nccc(C#Cc2cncnc2Nc2ccc(OCc3cccc(F)c3)c(Cl)c2)n1` showed an inhibition of -7.36%.
`ON=C1CCc2cc(-c3nc(C4CCNCC4)[nH]c3-c3ccncc3)ccc21` was tested, and the inhibition was -1.8%.
`Cc1cc(O)cc(C)c1/C=C/c1cncc(C(=O)N(C)C)c1` showed an inhibition of -0.49%.
`CCn1c(-c2nonc2N)nc2c(C#CC(C)(C)O)nc(OCCNC)cc21` was tested, and the inhibition was -7.46%.
`Cc1cc(-c2ccccn2)cc(C)c1/C=C/c1cncc(-c2nn[nH]n2)c1` was tested, and the inhibition was -5.03%.
`NS(=O)(=O)c1ccc(-c2cc3ccncc3cc2OCc2ccccc2)cc1` was tested, and the inhibition was -5.69%.
`CS(=O)(=O)Nc1cccc(-c2ccc3c(NC(=O)C4CC4)n[nH]c3c2)c1` gave an inhibition of 0.1%.
`O=C(Nc1ccc(Oc2ccc3[nH]c(NC(=O)c4ccco4)nc3c2)cc1)Nc1cc(C(F)(F)F)ccc1F` gave an inhibition of 16.1%.
`COc1ccc2ncnc(Nc3ccc(OCc4ccccc4)cc3)c2c1` was tested, and the inhibition was -3.58%.
Molecule `COC(=O)c1cncc(/C=C/c2c(C)cc(O)cc2C)c1` has an inhibition of -3.94%.
For `Cc1ccc(C(=O)NC2CC2)cc1-c1ccc2[nH]ncc2c1`, the inhibition was 3.54%.
`COc1cc2ncnc(Nc3ccc4c(cnn4Cc4ccccc4)c3)c2cc1OC` was tested, and the inhibition was -3.79%.
`Cc1ccc2c(c1)/C(=N/Nc1ccc(S(N)(=O)=O)cc1)C(=O)N2` was tested, and the inhibition was -1.65%.
For `CN(C)CCCn1c(-c2nonc2N)nc2cnccc21`, the inhibition was -7.29%.
`CCCN1CCCC(c2ccc(Nc3nc(Nc4cc(F)ccc4C(N)=O)c4cc[nH]c4n3)c(OC)c2)C1` (stereo unspecified) gave an inhibition of 9.62%.
`Cc1ccc(NC(=O)CC2CC2)cc1-c1ccc(C(=O)NCC2CC2)cc1` gave an inhibition of -3.14%.
Work on `Cc1ccc(Nc2ccnc(Nc3cccc(C(N)=O)c3)n2)cc1O` yielded an inhibition of -5.49%.
For `CN(c1ccc(NC(=O)Nc2ccc(OC(F)(F)F)cc2)cc1)c1ccnc(Nc2cccc(S(N)(=O)=O)c2)n1`, the inhibition was -2.29%.
For `CS(=O)(=O)CCNCc1nc(-c2ccc3ncnc(Nc4ccc(OCc5cccc(C(F)(F)F)c5)cc4)c3c2)cs1`, the inhibition was -5.39%.
Molecule `Cc1nc(-c2ccccc2)n2nc(NCCCN3CCOCC3)ncc12` has an inhibition of -1.08%.
For `CN(C)C(=O)O[C@H]1CN[C@H](C#Cc2cc3ncnc(Nc4ccc(OCc5cccc(F)c5)c(Cl)c4)c3s2)C1`, the inhibition was -3.4%.
For `NC(=O)c1sc(-n2cnc3ccccc32)cc1OCc1ccccc1Br`, the inhibition was -6.14%.
In the case of `COc1cc(/C=N/Nc2ncnc3c2cnn3C(C)C)ccc1O`, the inhibition is reported as -0.67%.
`Cc1ccc2c(-c3ccnc(Nc4cccc(C(F)(F)F)c4)n3)c(-c3ccccc3)nn2n1` gave an inhibition of -5.69%.
In the case of `CC(C)c1ccc2c(c1)NC(=O)/C2=N/Nc1ccc(S(N)(=O)=O)cc1`, the inhibition is reported as -0.26%.
Work on `NS(=O)(=O)c1ccc(NC=C2C(=O)Nc3ccc4ncsc4c32)cc1` yielded an inhibition of -4.15%.
In the case of `CN(C)c1cc2c(Nc3ccc4c(cnn4Cc4ccccc4)c3)ncnc2cn1`, the inhibition is reported as -6.03%.
`Oc1cccc(-c2nc(-c3ccccc3)[nH]c2-c2ccncc2)c1` showed an inhibition of -4.03%.
With `CCn1c(-c2nonc2N)nc2ccc(F)cc21` the inhibition was -7.61%.
Molecule `CN1CCN(C(=O)c2ccc(NC(=O)Nc3ccc(N(C)c4ccnc(Nc5ccc(CS(C)(=O)=O)cc5)n4)cc3)cc2)CC1` has an inhibition of -3.75%.
For `Nc1nccc(-c2c(-c3ccc(F)cc3)nn3cc(C(F)(F)F)ccc23)n1`, the inhibition was 0.67%.
